Reference: PubChem BioAssay (NCI)
The panel holds about 83,000 compounds, 20% with a hit somewhere; the sample as a whole holds those more often.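 Note: values are percent growth. 100 is the growth of untreated cells, values between 100 and 0 indicate rising inhibition; between -100 and 0 indicates cell death.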 Unmarked numbers belong to inactive results. The source made the active and inactive calls. How the source made its calls: active means growth percent below 10; inactive means the rest.

Tests used:
Assay in all cases: NCI-60 one-dose screen, 48 h (100 = growth as untreated, 0 = no growth, -100 = all killed)
Settings in all cases: 10 µM unless noted
[1] = system: HCT-15 colon
[2] = system: HT29 colon
[3] = system: SNB-75 CNS
[4] = system: SNB-19 CNS
[5] = system: U251 CNS
[6] = system: PC-3 prostate
[7] = system: SK-MEL-5 melanoma
[8] = system: UACC-62 melanoma
[9] = system: LOX IMVI melanoma
[10] = system: SK-MEL-28 melanoma
[11] = system: SK-MEL-2 melanoma
[12] = system: EKVX NSCLC
[13] = system: SN12C renal
[14] = system: UO-31 renal
[15] = system: TK-10 renal
[16] = system: ACHN renal
[17] = system: CAKI-1 renal
[18] = system: A498 renal
[19] = system: CCRF-CEM leukemia
[20] = system: MOLT-4 leukemia

SMILES	growth [1]	growth [2]	growth [3]	growth [4]	growth [5]	growth [6]	growth [7]	growth [8]	growth [9]	growth [10]	growth [11]	growth [12]	growth [13]	growth [14]	growth [15]	growth [16]	growth [17]	growth [18]	growth [19]	growth [20]
Nc1cccc2c(=S)c3ccccc3[nH]c12	95.4%	117%	94.6%	89.8%	104%	82.5%	91.4%	87.6%	88.5%	114%	87.5%	93.6%	90.6%	56.4%	192%	92.7%	77.1%	64.5%	100%	104%
N#Cc1c(-c2cccc(F)c2)cc(-c2ccc(Br)s2)[nH]c1=O	27.2%	118%	61.2%	78.4%	56.2%	78.2%	68.8%	57.9%	61.7%	71.3%	60%	89.3%	92.4%	74.1%	108%	91.9%	49.8%		90.7%	82.6%
CC1=C(C/C=C(\C)CCC[C@H](C)CCC[C@H](C)CCCC(C)C)C(=O)c2ccccc2C1=O	104%	105%	95.1%	101%	98.5%	98.2%	112%	105%	96.4%	128%	114%	114%	99.7%	71.7%	95.6%	104%	103%		102%	101%
COc1cc(/C=C2\C(=O)N(c3c(Cl)cccc3Cl)c3ccccc32)cc(OC)c1O	30.7%	22.6%	61.7%	52.4%	22.4%	15.2%	32.3%	47.5%	2.06% (active)	58.8%	36%	79.8%	50%	31.7%	48.2%	40.5%	7.23% (active)	102%	17.6%	0.985% (active)
O=c1oc2ccccc2cc1-c1csc(N=Nc2c(O)[nH]c3ccc(Br)cc23)n1	105%	109%	86.2%	95.8%	103%	102%	96.5%	95%	99.9%	101%	107%	95.8%	98.7%	86.3%	111%	97.9%	93.4%		97.2%	120%
COc1cc(/C=N/NC(=O)c2cnn3c2NC(c2ccccc2)C3)ccc1OC1CCCC1 (stereo unspecified)	24.6%	11.8%	-13.7% (active)	39.1%	33%	10.1%	25.6%	23.8%	21.7%	40.3%	18.6%	44.9%	46.1%	33.1%	60.2%	35.6%	32.2%		24.3%	41.6%
CCN(CC)c1ccc2c(c1)OS(=O)(=O)N=C2	102%	111%	87.9%	101%	99.3%	100%	99.5%	101%	89.2%	105%	113%	88%	100%	82.6%	101%	102%	94.7%		106%	110%
Cc1cc(O)cc2c1[C@H]1CC[C@]3(C)[C@@H](O)CC[C@H]3[C@@H]1C=C2	78.7%	93.5%	76.2%	94.7%	92.5%	86.3%	83.8%	73.5%	81.3%	99.8%	86.4%	105%	98.5%	98.4%	102%	96.7%	108%	118%	69.4%	79%
O=S(=O)(OCCO)c1ccccc1	103%	98.9%	75%	102%	106%	99.3%	94.4%	94.2%	103%	110%	102%	103%	96.2%	90.4%	100%	104%	88.2%		61.8%	108%
Cc1ccc(N(CSc2ccc(Cl)cc2)CSc2ccc(Cl)cc2)cc1	67.2%	74.7%	106%	78.6%	47.8%	10.8%	65.5%	60%	-10.1% (active)	102%	86.2%	17.4%	30.3%	22.1%	92.2%	66.6%	28.8%	-22.4% (active)	-7.51% (active)	-16.3% (active)
CCCCc1ccc(NC(=O)C(F)(F)F)cc1	105%	99.8%	102%	106%	97.4%	101%	106%	99.9%	95.5%	112%	99%	120%	98.3%	83.8%	95.4%	102%	105%	84.1%		74.9%
CC1SC(c2cccc(Oc3ccccc3)c2)N(CCc2cccs2)C1=O (stereo unspecified)	-16.3% (active)	-24.7% (active)	-11.7% (active)	11.9%	-25.7% (active)	2.18% (active)	-100% (active)	-71.1% (active)	-100% (active)	-57% (active)	-75.7% (active)	-24.1% (active)	-86.3% (active)	-17.7% (active)	-16.2% (active)	-12.8% (active)	-37.4% (active)	-56.6% (active)		-2.19% (active)
COc1cc(/C=C2\C(=O)Nc3ccccc32)cc(OC)c1O	61.6%	75.7%	23.1%	83.7%	47%	51.2%	45.7%	72.1%	36.5%	90.3%	50.4%	110%	77%	60%	88.5%	77%	37.7%	52.5%		0.624% (active)
CCCCC/C=C\C/C=C/CCCCCCCCNC(=O)Nc1ccc([N+](=O)[O-])cc1	78%	60.7%	103%	89.6%	51.3%	16.3%	103%	68.4%	17.4%	106%	119%	79.1%	83.2%	60.5%	82.5%	65.8%	56.2%	83.7%	31.4%	43.2%
COc1cc(CNCCN2C(=O)c3ccc4c5c(ccc(c35)C2=O)C(=O)N(CCNCc2cc(OC)c(OC)c(OC)c2)C4=O)cc(OC)c1OC	-66.2% (active)	-52.3% (active)	-98% (active)	-79.8% (active)	-68.1% (active)	-73.1% (active)	-87.7% (active)	-92.4% (active)	-99% (active)	-89.3% (active)	-82.3% (active)	-42% (active)	-87.7% (active)	-70.2% (active)	-87.1% (active)	-92.2% (active)	-70% (active)	-92.7% (active)	-20.7% (active)	-4.82% (active)
COc1cc(CNCCCN2C(=O)c3ccc4c5c(ccc(c35)C2=O)C(=O)N(CCCNCc2cc(OC)c(OC)c(OC)c2)C4=O)cc(OC)c1OC	-29.4% (active)	-47.6% (active)	-97.2% (active)	-92.3% (active)	-74.5% (active)	-54.8% (active)	-99.7% (active)	-90.2% (active)	-85.6% (active)	-91.7% (active)	-71.8% (active)	-72.9% (active)	-98.9% (active)	4.39% (active)	-28.5% (active)	-24.5% (active)	36.9%	-11.5% (active)	0.649% (active)	-12.6% (active)
